The panel holds about 83,000 compounds, 20% with a hit somewhere; the sample as a whole holds those more often.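 The endpoint reported here, percent growth, reads 100 for growth as untreated, 0 for no net growth and -100 for all cells dead.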 Unmarked numbers belong to inactive results. Calls of active or inactive are those of the source. The calls were made as follows: active = growth percent below 10; inactive = the rest.
Key:
Assay in all cases: NCI-60 one-dose screen, 48 h (100 = growth as untreated, 0 = no growth, -100 = all killed)
Conditions in all cases: 10 µM unless noted
SK-MEL-2 melanoma = tested on: SK-MEL-2 melanoma
EKVX NSCLC = tested on: EKVX NSCLC
SN12C renal = tested on: SN12C renal
UO-31 renal = tested on: UO-31 renal
ACHN renal = tested on: ACHN renal
CAKI-1 renal = tested on: CAKI-1 renal
A498 renal = tested on: A498 renal
CCRF-CEM leukemia = tested on: CCRF-CEM leukemia
SR leukemia = tested on: SR leukemia
OVCAR-8 ovarian = tested on: OVCAR-8 ovarian
OVCAR-5 ovarian = tested on: OVCAR-5 ovarian
OVCAR-4 ovarian = tested on: OVCAR-4 ovarian
SK-OV-3 ovarian = tested on: SK-OV-3 ovarian
IGROV1 ovarian = tested on: IGROV1 ovarian
NCI/ADR-RES ovarian = tested on: NCI/ADR-RES ovarian
MOLT-4 leukemia = tested on: MOLT-4 leukemia
RPMI-8226 leukemia = tested on: RPMI-8226 leukemia
OVCAR-3 ovarian = tested on: OVCAR-3 ovarian
HS 578T breast = tested on: HS 578T breast
TK-10 renal = tested on: TK-10 renal

Compound | growth (SK-MEL-2 melanoma) | growth (EKVX NSCLC) | growth (SN12C renal) | growth (UO-31 renal) | growth (ACHN renal) | growth (CAKI-1 renal) | growth (A498 renal) | growth (CCRF-CEM leukemia) | growth (SR leukemia) | growth (OVCAR-8 ovarian) | growth (OVCAR-5 ovarian) | growth (OVCAR-4 ovarian) | growth (SK-OV-3 ovarian) | growth (IGROV1 ovarian) | growth (NCI/ADR-RES ovarian) | growth (MOLT-4 leukemia) | growth (RPMI-8226 leukemia) | growth (OVCAR-3 ovarian) | growth (HS 578T breast) | growth (TK-10 renal)
CCC(C)C1NC(=O)C(CCNCS(=O)(=O)O)NC(=O)C(NC(=O)C(CCNCS(=O)(=O)O)NC(=O)C(NC(=O)C(CCNCS(=O)(=O)O)NC(=O)CCCCC(C)C)C(C)O)CCNC(=O)C(C(C)O)NC(=O)C(CCNCS(=O)(=O)O)NC(=O)C(CCNCS(=O)(=O)O)NC(=O)C(C(C)CC)NC1=O (centres undefined) | 39.9% | 83.7% | 63.6% | 75% | 94.5% | 99.4% | 88.8% | 20.7% | 16.4% | 78.7% | 73.1% | 58.1% | 40.3% | 56.8% | 107% |  |  |  |  | 
C[C@H]1O[C@@H](O[C@H]2[C@@H](O)C[C@H](O[C@H]3[C@@H](O)C[C@H](O[C@H]4CC[C@]5(C)C6C[C@@H](O)[C@]7(C)[C@@H](C8=CC(=O)OC8)CC[C@]7(O)C6CC[C@@H]5C4)O[C@@H]3C)O[C@@H]2C)C[C@H](O)[C@@H]1O (some centres undefined) | -72.8% (active) | -100% (active) | -61.7% (active) | -82.4% (active) | -75.8% (active) | -100% (active) | -33% (active) | -56.6% (active) | -9.87% (active) | -93.5% (active) | -99.7% (active) | -29.6% (active) | -93.3% (active) | -38.4% (active) | -87.7% (active) | -33.7% (active) | -23.7% (active) | -100% (active) | -9.01% (active) | 
O=C1CSC(c2ccccc2Cl)N1c1nnc(Cn2nnc3ccccc32)o1 (centres undefined) | 91.7% | 75% | 87.4% | 66.3% | 83.6% | 40.6% | 50.2% | 85.6% | 76% | 82.5% | 91.2% | 81% | 94.6% | 79.6% | 62.4% | 73.4% | 69% | 71.4% | 103% | 
CCSc1nc(Nc2ccc(S(=O)(=O)Nc3ccon3)cc2)c(C#N)c(-c2cccc(Br)c2)n1 | 119% | 87.7% | 99.2% | 102% | 91.3% | 87.8% | 93.7% | 77.7% | 93.7% | 91.2% | 89.6% | 103% | 99.1% | 122% | 110% | 72.6% | 79.3% | 117% | 105% | 
OC(c1ccccc1)C(NCc1ccccc1)c1ccccc1 (centres undefined) | 120% | 86% | 104% | 92% | 99.5% | 62.8% | 87.7% | 97.3% | 103% | 109% | 88.6% | 94.3% | 101% | 96.7% | 85.1% | 100% | 84.3% |  | 107% | 
c1ccc2nc(Cn3c[n+](Cc4ccc5ccccc5n4)c4ccccc43)ccc2c1 | 28.9% | 74.7% | 22.7% | 79.5% | 103% |  | 51.1% | 34.9% | 14.7% | 29.9% | 71.1% | 22.7% | 57.4% | 34.8% | 102% | 31.9% | -6.43% (active) | 23.8% | 60.5% | 
Cc1csc(C#Cc2cncc(O)c2)n1 | 108% | 110% | 102% |  | 117% | 93.8% | 103% | -8.24% (active) | 110% | 102% | 90.9% | 125% | 108% | -14% (active) | 113% | 105% | 98.5% | 111% | 132% | 121%
CC(C)Sc1nc(Cl)c(C#N)c(-c2ccc(F)cc2)n1 | 98.2% | 99.2% | 97.3% | 85.6% |  | 104% | 99.9% | 6.61% (active) | -25.2% (active) | 97.1% | 99.2% | 107% | 110% | 103% | 105% |  | 78.5% | 128% | 106% | 
